This is a sample that favours compounds with a hit; in the whole collection about 19% have one here.
HT1080 IDH1KD tx – qHTS for induction of synthetic lethality in tumor cells producing 2HG: qHTS for the HT-1080-IDH1KD cell line | HT-1080 IDH1 knockdown viability, ATP luminescence, 48 h | Potency, µM (series often up to 46.1 µM), without a hit: at the highest dose activity, negative = toxicity, usual class: cytotoxic | 360,000 tested, 2% active | AID 686971, 2013;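 note: potency is the fitted concentration of half-maximal effect; 0% = DMSO wells and -100% = cell-free medium wells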
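Knockdown cells (IDH1KD HT-1080) received compounds 2 h after plating at 750 cells/well and were kept 48 h at 37 °C in 5% FBS RPMI. A CellTiter-Glo luminescence read gave % activity for curve fitting.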
ELG1 DNA repair – qHTS screen for small molecules that inhibit ELG1-dependent DNA repair in human embryonic kidney (HEK293T) cells expressing luciferase-tagged ELG1. Potency, µM (series often up to 46.1 µM), inactives show top-dose activity change, negative = inhibition, hits mostly inhibitors. HEK293T ELG1-luciferase reporter, luminescence, 16 h; DNA damage induced by 5-fluorouridine. 330,000 tested, 2.3% active; note: potency is the fitted concentration of half-maximal effect; nearly all actives have a fitted effect of over 55% in size
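HEK293T cells expressing luciferase-tagged ELG1 (2,000/well) received 5-Fluorouridine plus compound or DMSO for 16 hr at 37 °C. Luciferase was read by ONE-Glo luminescence after 30 min at room temperature.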
TDP1 cell noCPT – qHTS for Inhibitors of human tyrosyl-DNA phosphodiesterase 1 (TDP1): qHTS in cells in absence of CPT; Potency, µM (titrated, usually from 46.2 µM), without a hit: top-dose activity change, negative = growth inhibition, hits mostly inhibitors; 420,000 tested, 15% active; AID 686978, 2013; DT40 Tdp1-/- hTDP1 cells, no CPT, ATP luminescence, 48 h; note: potency is the fitted concentration of half-maximal effect; nearly all actives have a fitted effect of over 55% in size
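Readout: luminescence from CellTiter-Glo after 30 min in the dark at RT. Cells: DT40 Tdp1-/- with stable hTDP1, 400/well. Exposure: compounds alone, ≥48 hr, 37 °C.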
IL1B secr inh – qHTS for Inhibitors of Inflammasome Signaling: IL-1-beta AlphaLISA Primary Screen | AID 743279, 2014 | activity change, % at 57.5 µM | 360,000 tested, 4.7% active | THP-1 LPS/ATP IL-1B secretion, AlphaLISA, 16 h; stronger effect = lower value; in the data active = activity change below about -50%; inconclusive = mostly about -30% to -49%
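THP-1 cells pretreated 1 hr with compounds (up to 57.5 uM final), then stimulated with LPS (250 ng/mL final) plus ATP (1.25 mM final); secreted IL-1B measured by AlphaLISA after 16 hr, decreased signal indicating inhibition.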
HT1080NT lethal – qHTS for induction of synthetic lethality in tumor cells producing 2HG: qHTS for the HT-1080-NT fibrosarcoma cell line | HT-1080-NT fibrosarcoma viability, CellTiter-Glo ATP luminescence, 48 h | Potency, µM (series often up to 46.1 µM), inactives show at the top dose activity, negative = less viability, most hits filed as cytotoxic | 360,000 tested, 1.6% active | AID 686970, 2013;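 note: NT is the 2HG producing partner of a matched IDH1 knockdown line; potency is the fitted concentration of half-maximal effect; 0% = DMSO-treated cells and -100% = media-only wells without cells; nearly all actives have a fitted effect of over 55% in size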
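Read-out is CellTiter-Glo luminescence after 10 minutes at room temperature, following 48 hours' compound treatment of HT-1080-NT cells (750 cells/well, RPMI, 5% FBS, 37 degrees C).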
DT40 TDP1 CPT – qHTS for Inhibitors of human tyrosyl-DNA phosphodiesterase 1 (TDP1): qHTS in cells in presence of CPT; chicken DT40 Tdp1-/-;hTDP1 cells + 20 nM CPT, ATP luminescence, 48 h; Potency, µM (highest dose often 46.2 µM), inactives show top-dose activity change, negative = growth inhibition, hits mostly inhibitors; 420,000 tested, 12% active; AID 686979, 2013; note: potency is the fitted concentration of half-maximal effect; nearly all actives have a fitted effect of over 55% in size
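Chicken DT40 Tdp1-/- cells complemented with human TDP1, 400 cells/well, exposed to compounds plus 20 nM camptothecin for at least 48 h at 37 C; viability read as ATP content by CellTiter-Glo luminescence.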
* marks the source's active call; other numbers are inactive results; i = inactive; ? = inconclusive; . = no result shown. Unless noted, calls come from the whole dose curve; as a rule, active = well fitted curve in the direction sought with a large enough effect; inconclusive = small, poorly fitted or top-dose-only effect, or another doubt; inactive = no such curve, though single readings can be large; an effect the other way counts as inactive or inconclusive. Unless noted, % is set by controls: 0 for no effect and ±100 for the full control effect.

SMILES | HT1080 IDH1KD tx | ELG1 DNA repair | TDP1 cell noCPT | IL1B secr inh | HT1080NT lethal | DT40 TDP1 CPT
Cc1cc(C)cc(NS(=O)(=O)c2ccc3c(c2)CCCN3C(=O)C2CCC2)c1 | . | . | 21µM* | . | . | 23µM*
CCOC(=O)Cc1ccc(Nc2nc(NCc3cccs3)nc3ccsc23)cc1 | 0% | . | 21µM* | -84* | ? | 21µM*
COc1ccc(S(=O)(=O)N2CCN(CC(=O)Nc3cccc(F)c3)CC2)cc1 | 6% | -9% | -3% | 0 | -3% | -7%
O=C(CSc1ncccc1C(=O)Oc1ccccc1Cl)Nc1ccc(C(F)(F)F)cc1Cl | . | . | 23µM* | . | . | ?
Cc1ccc(NC(=O)Cn2c(=O)n(CC(=O)NCCc3ccccc3)c(=O)c3ccccc32)cc1 | . | . | -14% | . | . | -25%
CC1(C(=O)Nc2c(F)c(F)c(F)c(F)c2F)CC1(Br)Br (stereo not given) | -5% | -2% | -29% | -3 | -1% | -7%
S=C1NC2=C(CCC/C2=C\c2ccc(Cl)cc2)C(c2ccc(Cl)cc2)N1 (stereo not given) | -23% | -22% | 23µM* | -26 | ? | ?
Cc1cccc(C)c1NC(=O)C(c1cccs1)N(Cc1ccco1)C(=O)Cn1nnc2ccccc21 (stereo not given) | 3% | 1% | 10µM* | -3 | 8% | ?
CC(C)c1ccc(NC(=O)CN2C(=O)NC3(CCCC3)C2=O)cc1 | 0% | ? | ? | -5 | -7% | ?
NC(=O)C1CCN(c2oc(-c3cccs3)nc2S(=O)(=O)c2ccc(Cl)cc2)CC1 | -14% | -7% | 0% | -55* | 2% | 11%
CN(C)CCCNc1nc2sc3c(c2c(=O)n1CCc1ccccc1)CCCCC3 | ? | 1% | 16µM* | . | ? | ?
Cc1ccc(C)c(N2CCN(C(=O)Cn3ncc4c([nH]c5ccc(C)cc54)c3=O)CC2)c1 | 16% | ? | 13µM* | 6 | 15% | 15µM*
COc1cc(/C=C(\C#N)C(=O)Nc2ccccc2)ccc1OCCN1CCOCC1 | 17% | ? | -13% | i | 5% | 0%
COCCCNC(=O)c1ccc(S(=O)(=O)c2ccc(C)cc2)c(NC(C)=O)c1 | 1% | 1% | 28% | 0 | 5% | -1%
C=CCn1c(SCC(=O)Nc2c(C)n(C)n(-c3ccccc3)c2=O)nc2scc(-c3ccccc3)c2c1=O | -24% | 23µM* | ? | -16 | -10% | ?
COc1cc(OC)c2c(c1)O/C(=C\c1ccccc1)C2=O | 6% | . | ? | -10 | 7% | ?
CCc1cccc(NC(=O)CSc2ncccc2C(=O)Oc2ccccc2Cl)c1 | . | . | -19% | . | . | -11%
CNS(=O)(=O)c1cn(CC(=O)Nc2cccc(OC)c2)cc1S(=O)(=O)NC | . | . | 2% | . | . | -2%
COc1ccc(CCNC(=O)C2CCC(=O)N(C3CC3)C2)c(OC)c1 (stereo not given) | -5% | 3% | 1% | 3 | -1% | 0%
COc1ccc(-c2ccc(/C=N/NC(=O)c3cccnc3)o2)c([N+](=O)[O-])c1 | 8% | ? | 16µM* | -8 | 0% | ?
O=C(O)c1c[nH]c2ccc([N+](=O)[O-])cc2c1=O | -10% | . | -18% | 0 | 14% | 7%

Compound activity: PubChem, National Center for Advancing Translational Sciences (NCATS)
